Pf growth 48h: Primary qHTS for delayed death inhibitors of the malarial parasite plastid, 48 hour incubation; 5.9% of 310,000 active; Potency, µM (series often up to 28.7 µM), inactives show top-dose activity change, negative = inhibition, usual class: inhibitors; P. falciparum luciferase growth in erythrocytes, 48 h; further: potency means the concentration at half of the fitted maximal effect; on the % scale 0 is the no-effect control and ±100 the full control effect
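Read-out is firefly luciferase luminescence from an integrated reporter in P. falciparum, so falling signal marks reduced parasite growth. Infected erythrocytes were at 2% hematocrit and 0.1% parasitemia (final) in Albumax-supplemented RPMI 1640.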
Pf growth 96h: Primary qHTS for delayed death inhibitors of the malarial parasite plastid, 96 hour incubation; P. falciparum luciferase reporter growth, 96 h; Potency, µM (series often up to 28.7 µM), for the others: at the top dose activity change, negative = inhibition, actives largely listed as inhibitors; 6.9% of 320,000 active; further: potency means the concentration at half of the fitted maximal effect; on the % scale 0 is the no-effect control and ±100 the full control effect
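P. falciparum expressing integrated firefly luciferase grown in erythrocytes (2% hematocrit, 0.05% parasitemia final) with compounds for 96 hours at 37 C, 5% CO2. Growth inhibition read as loss of luminescence after adding luciferase detection reagent.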
Shiga toxin inh: A qHTS for Small Molecule Inhibitors of Shiga Toxin. Vero cells, Shiga toxin protein synthesis inhibition reporter. inhibition, % at 38.7 µM. 9.2% of 290,000 active. AID 2315, 2010; in the data active means inhibition mostly above about 28%, no sharp cut-off; inactive means mostly below about 43%; further: 0% is about no effect
CHX counter: Cycloheximide Counterscreen for Small Molecule Inhibitors of Shiga Toxin; 12% of 300,000 active; max response, %; cell reporter, cycloheximide protein synthesis inhibition counterscreen; AID 2314, 2010; in the data active means max response mostly above about 13%, no sharp cut-off; inactive means mostly below about 14%; further: read at 38.3 µM for the half of the compounds with a filed dose; 0% is about no effect
Numbers without * were called inactive; ? = inconclusive; . = not tested or not shown; [ ] = remark or other dose. Hits are enriched below; roughly 21% of the tested compounds scored in any of these assays. Unless noted, the call rests on the fitted dose curve; in most records, active means well fitted inhibition curve with a large enough effect; inconclusive means small, poorly fitted or top-dose-only effect, or another doubt; inactive means no such curve, though single readings can be large or run the other way.

SMILES	Pf growth 48h	Pf growth 96h	Shiga toxin inh	CHX counter
CCOC(=O)C1CCCN(C(=O)c2sc3nc(-c4ccc(OC)cc4)cn3c2C)C1 (stereo not given)	13.1µM*	-16.2%	12.8	-2.2
Cc1cc(N2CCC(C)CC2)nc(-c2ccccc2O)n1	50.2%	2.0%	-9.4	7.6
CCOc1ccc(-n2c(-c3ccccc3)c[n+]3c2CCCCC3)cc1	?	?	-6.1	-1.1
Cc1sc2cc(-c3cccc([N+](=O)[O-])c3)c(-c3cccc([N+](=O)[O-])c3)c[n+]2c1C	0.928µM*	0.828µM*	15.8	-2.2
COC(=O)C1=C(C)N(Cc2ccccc2)C(=NCC(C)C)N[C@H]1c1cccc(F)c1	13.1µM*	?	1.0	-3.8
CC(=O)Nc1ccc(-c2csc(Nc3ccccn3)n2)cc1	156.9%	181.7%	52.1*	48.3*
CCC(CO)NCc1ccc(-c2ccccc2)cc1 (stereo not given)	14.2%	3.7µM*	-7.7	-4.9
CS(=O)(=O)N1CCN(c2ccccc2NC(=O)C(c2ccccc2)c2ccccc2)CC1	10.4µM*	.	-22.5	-0.4
Cc1sc2ncnc(OCC(=O)N3CCN(S(=O)(=O)c4ccc(Cl)cc4)CC3)c2c1C	?	23.3%	13.7	10.1*
CCOc1ccc(N(CC(=O)NC2CC2)S(=O)(=O)c2ccc(C)cc2)cc1	-11.8%	1.9%	-5.3	-1.0
Cc1ccsc1C(=O)N1CCC(N2CCC(C(=O)NCC3CCCO3)CC2)CC1 (stereo not given)	4.0%	37.7%	-29.1	-2.4
CC(C)c1ccc(NC(=S)Nc2ccc3cn[nH]c3c2)cc1	65.4%	12.8%	72.6*	22.0*
COc1ccc(NC(=O)c2nc3nccc(C)n3n2)cn1	.	202.6%	44.3*	32.6*
CCOc1ccc(/C=N/Nc2nc(=O)[nH]nc2C)cc1OC	?	?	33.7*	32.5*
Cn1c(=O)c2c(nc(NCc3ccco3)n2C/C=C/c2ccccc2)n(C)c1=O	8.28µM*	9.28µM*	4.7	-2.6
CCCC(=O)N(Cc1cc(=O)[nH]c2ccccc12)c1ccccc1C	?	?	-2.0	-5.3
O=c1c2ccccc2nc(/C=C/c2ccccc2)n1-c1ccccc1O	9.28µM*	?	-4.3	-0.9
CCO[C@@H]1OC(C(=O)N2CCN(Cc3ccc4c(c3)OCO4)CC2)=C[C@H](C)[C@H]1CCCO	?	?	13.3	-2.2
COc1ccc(OC)c(CN2CCN(C(=O)c3ccco3)CC2)c1	15.0%	?	-5.6	-1.8
Cc1ccc(S(=O)(=O)N2CCCCC2)cc1C(=O)NCCN1CCOCC1	16.6%	-6.7%	.	.
CSc1ncc(CN2CCCC(C(=O)c3cccc(Cl)c3)C2)cn1 (stereo not given)	-2.0%	5.1%	-1.9	-2.6
Cc1cc(C)n(-c2nc3ccccc3nc2N2CCCCCC2)n1	?	-13.7%	14.8	-1.8
Cc1ccc(/C=N/NC(=S)N2CCOCC2)cc1	2.33µM*	?	82.6*	57.0*
CC(OC(=O)/C=C/c1ccc2ccccc2n1)C(=O)N(C)c1ccccc1 (stereo not given)	?	-21.2%	.	.
CN(C)S(=O)(=O)c1ccc(C(=O)NCCSc2ccccc2)cc1	82.0%	.	151.0*	48.1*
SMILES	Pf growth 48h	Pf growth 96h	Shiga toxin inh	CHX counter
Oc1ccc(Nc2nc(N3CCCC3)c3ccccc3n2)cc1	0.465µM*	7.3%	42.0	-1.2
Brc1ccc2[nH]c3c(c2c1)CCC3	5.2%	6.4%	5.3	-1.4
CCOc1cc(C2NCc3ccccc3-n3cccc32)ccc1O (stereo not given)	2.62µM*	-25.6%	-16.4	-4.9
COc1cccc(CN2CCN(c3ccc(F)cc3)C2=O)c1	33.7%	?	33.0	34.5*
O=C(c1cccs1)N(C(=O)c1cccs1)c1ccc(Br)cn1	183.9%	.	57.2	37.0*
Cc1ccc(C(=O)OCC(=O)NC2CCCCCC2)c(C)c1	30.3%	83.6%	.	.
CCCCn1c(C)c(C(=O)OCC)c2c(CN3CCCC3)c(O)ccc21	.	4.65µM*	17.9	1.2
O=C(N/N=C/c1coc2ccccc2c1=O)c1ccccc1Br	4.3%	-14.1%	-2.7	-2.1
COC(=O)c1ccc(CSC2=NCCS2)cc1	143.5%	46.8%	79.3*	60.9*
CSc1nnc(NC(=O)c2ccc3c(c2)OCO3)s1	146.6%	263.8%	68.8*	48.4*
CCOc1ccc2[nH]c(=O)c(C(c3nnnn3Cc3ccco3)N3CCN(C)CC3)cc2c1 (stereo not given)	?	?	96.2*	29.5*
CCC(=O)NCCC1CCc2ccc3c(c21)CCO3 (stereo not given)	-1.0%	-18.3%	.	.
CCn1ccnc1CN1CCN(CCC(C)C)C(CCO)C1 (stereo not given)	3.7%	11.7µM*	-16.6	1.8
Cc1ccccc1NC(=O)c1nc2nccc(C)n2n1	312.2%	79.4%	71.7*	37.6*
Nc1ccc2nn(-c3cc([N+](=O)[O-])ccc3O)nc2c1	9.0%	-19.2%	-3.3	6.9
O=C(COC(=O)CCc1nc2ccccc2s1)Nc1nc(-c2ccccc2)cs1	39.8%	38.3%	46.8*	18.3*
COCCN(C(=O)COC(=O)Cc1ccc(Cl)cc1Cl)c1c(N)n(Cc2ccccc2)c(=O)[nH]c1=O	?	-1.6%	.	.
CC(=O)c1cnc(Nc2nc(C)c3cc(C)c(C)cc3n2)nc1C	2.2%	13.1µM*	23.8	-1.1
N#C/C(C(=O)NCc1ccco1)=C1/SC=C(c2ccccc2)N1c1ccccc1	-0.2%	5.22µM*	10.6	-3.8
COc1ccc(C2NC(=O)N(C)C3=C2C(=O)CC(C)(C)C3)cc1OC (stereo not given)	25.3%	22.0%	-5.5	7.3
O=C(CCNC(=O)c1ccc([N+](=O)[O-])cc1)Nc1nccs1	6.4%	4.3%	-4.6	-2.5
C[C@H](NC(=O)c1nc[nH]c1C(=O)N1CCN(c2ccccc2)CC1)C(=O)OC(C)(C)C	29.7%	62.4%	-6.0	-0.8
Cc1ccccc1NC(=O)CN1C(=O)CSc2ccc(S(=O)(=O)N3CCCC3)cc21	-15.9%	13.1µM*	2.2	-6.2

Compound activity from PubChem.
